From PubChem BioAssay AID1259397 (Fisher Drug Discovery Resource Center, 2018)
Where “and” joins values, the source holds several entries; their conditions need not be identical. Identical values can stand only once. The whole screen tested about 130,000 compounds, of which about 230 (0.18%) were called active. The entries come from a sample that favours actives as a whole. Values without a mark were called inactive.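 How the source made its calls: active means inhibition of cGAS enzyme activity at or above 60%; inactive means the rest.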

Target: Cyclic GMP-AMP synthase (Mus musculus) (UniProt Q8C6L5)
Sequence (Q8C6L5 whole entry, looked up): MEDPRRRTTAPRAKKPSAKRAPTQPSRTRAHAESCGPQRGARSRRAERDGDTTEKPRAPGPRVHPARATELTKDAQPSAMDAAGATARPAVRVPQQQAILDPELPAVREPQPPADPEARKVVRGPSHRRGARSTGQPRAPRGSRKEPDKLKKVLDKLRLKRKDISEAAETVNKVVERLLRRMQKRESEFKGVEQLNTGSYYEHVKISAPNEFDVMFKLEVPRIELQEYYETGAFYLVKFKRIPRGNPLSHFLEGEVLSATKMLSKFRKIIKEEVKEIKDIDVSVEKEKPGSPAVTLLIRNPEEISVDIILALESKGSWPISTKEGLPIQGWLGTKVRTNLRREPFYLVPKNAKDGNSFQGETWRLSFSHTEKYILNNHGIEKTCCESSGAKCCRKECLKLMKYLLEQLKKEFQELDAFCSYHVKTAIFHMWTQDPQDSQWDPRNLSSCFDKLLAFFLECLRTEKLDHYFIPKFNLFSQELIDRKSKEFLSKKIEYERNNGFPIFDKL
Test: inhibitors of Mus musculus cyclic GMP-AMP synthase, initial high-throughput assay, cell-free, RapidFire MS (AID 1259397);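 further: enzyme stimulated by 45 bp dsDNA with ATP and GTP substrates; cGAMP share of summed cGAMP plus half ATP and half GTP signals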
Settings: recombinant mouse cGAS, cGAMP by RapidFire MS; at 12.5 µM; active compounds read high

SMILES	inhibition
CCCNc1nc2c(C)cccn2c(=O)c1C=C1SC(=S)N(CC(C)C)C1=O	-5.08%
CN1C(=O)Cc2cc(-c3csc(CCN4CCCCC4)n3)ccc21	-45.7%
COc1ccccc1CNC(=O)CC1C(=O)NCCN1Cc1ccccc1C (configuration not stated)	-7.58%
O=C1CN(c2ccc(NC(=O)c3ccc4c(c3)COC4)cc2)CCN1	-2.78%
N#Cc1ccc(NC(c2ccccc2)c2ccccn2)nc1 (configuration not stated)	9.13%
CCCCN(CCCC)C(=O)c1[nH]c(C)c(C(C)=O)c1C	-6.21%
CC(=O)N(C)c1ccc(NC(=O)CNCCc2cccs2)cc1	-11.1%
Cc1cc(-n2cnnc2)ncc1-c1ccc(O)cc1	-7.05%
O=C(O)c1cc(-c2ccccc2)nn1-c1ccc(Cl)cc1	-1.5%
CC1=C(C(=O)N2CCC(N3CCC(C(=O)NCC4CCCO4)CC3)CC2)OCCO1 (configuration not stated)	-2.1%
CCc1ccc(C(=O)NNC(=S)Nc2sc(CC)cc2C(=O)OC)s1	-2.22%
COCCCn1c(C)c(C)n2c3c(=O)n(CC(C)C)c(=O)n(C)c3nc12	-5.91%
Cc1cc2nc(N(CCN3CCOCC3)C(=O)C3COc4ccccc4O3)sc2cc1C (configuration not stated)	-7.12%
COc1ccc(C2=CCN(C(=O)c3csc(NC(C)=O)n3)CC2)cc1	-5.03%
Cn1ccnc1CN(C(=O)c1scc2c1CCCC2)C1CC1	-27.6%
NC(=O)Cn1nnc(-c2ccccc2Br)n1	-12.5%
COc1ccccc1/C=C/C=C1\N=C(c2ccc(C(C)(C)C)cc2)OC1=O	-5.55%
COc1cccc(N(CN2C(=O)c3ccccc3C2=O)C(C)=O)c1	22.9%
CCC(CC)S(=O)(=O)NC(=O)c1c(C)nn(CC)c1Cl	-36.3%
CCC(=O)N1CCN(c2ccc(Cl)cc2NC(=O)c2cccs2)CC1	-6.87%
Cc1cc(C)n(CC2CCN(C(=O)C3CCN(S(C)(=O)=O)CC3)CC2)n1	-6.54%
Cc1sc2ncn(CC(=O)c3ccc[nH]3)c(=O)c2c1C	14.3%
O=C1NC(=O)C(=Cc2ccc(C(=O)O)cc2)S1	35.6%
CC(CC(=O)Nc1ccc(F)cc1)n1cncn1 (configuration not stated)	-11%

SMILES	inhibition
COc1ccc(NC(=O)CCC2CCN(Cc3ccc(SC)cc3)CC2)c(OC)c1	-5.25%
Cc1cc(C)n(C(=O)C(C)n2cc([N+](=O)[O-])cn2)n1 (configuration not stated)	-19.7%
C=C(C)Cn1c(N2CCN(Cc3cccc(C)c3)CC2)nc2c1c(=O)[nH]c(=O)n2C	-6.09%
O=c1oc2c(CN3CC4CC(C3)c3cccc(=O)n3C4)c(O)ccc2cc1-c1nc2ccccc2s1 (configuration not stated)	-0.297%
Cc1[nH]n(-c2nc(O)c(C)c(=O)[nH]2)c(=O)c1CCO	-3.37%
Cc1ccc(C(=O)NCC(NC(=O)c2ccc(C)nc2)C(C)C)cn1 (configuration not stated)	3.43%
CC(C)Nc1ncc(C(=O)N(Cc2ccco2)C(C)C(C)C)cn1 (configuration not stated)	-1.04%
CC(CCS(C)=O)NC(=O)Nc1ncc(-c2ccccc2)s1 (configuration not stated)	-2.71%
Cc1cc(C)n(CCNC(=O)CN2CCN(c3ccc4c(c3)OCCO4)C2=O)n1	-5.72%
CCn1nc(C(=O)NNC(=O)c2c(C)noc2C)c2ccccc2c1=O	-0.0832%
Cc1[nH]n2c(=O)c3c(nc2c1-c1cccc2ccccc12)CCCC3	1.14%
Cc1cccc(NCCNC(=O)c2oc(Br)cc2C)n1	-6.38%
O=C(O)CCCc1ccc(Br)s1	92.3% (active)
CCN(CCn1cccn1)C(=O)CC1C(=O)NCCN1C1Cc2ccccc2C1 (configuration not stated)	3.93% and -3.95%
Cc1nc2ccc(C(=O)N3CCC4(CC3)Nc3ccccc3C(=O)N4CCO)cc2[nH]1	-0.499%
Cc1nc2c(c(NCc3csc(-c4cnccn4)n3)n1)CCN(C)CC2	-14.9%
CCC(C(=O)N1CC=CCC1)n1cc(C(C)=O)c2ccccc21 (configuration not stated)	-14.3%
CC(C)Oc1ccc(-c2cncn2C)cc1	-19.6%
Cc1ccc(-c2cnc(C(O)c3cccc(C)c3C)[nH]2)cc1 (configuration not stated)	-3.19%
C=CC[C@H]1CC(C)=C[C@H](CC=C)N1C(=O)c1cnc2cccc(C)n2c1=O	-2.04%
Cc1nc(-c2cccs2)sc1C(=O)OCc1cc(=O)n2c(C)csc2n1	17.2%
CCOc1ccc2c(c1)C(C)CC(C)(C)N2C(=O)C1CCN(C(=O)C2CC2)CC1 (configuration not stated)	-7.85%
COC(=O)NC(C)C(=O)NCc1cccnc1Oc1c(C)cccc1C (configuration not stated)	-19.5%
